As usually defined, the inhibition is the drop in the measured response relative to a control, in per cent.

The campaign covered roughly 290,000 compounds. About 3,000 (1%) were called active. For the sample, actives were picked, then their nearest neighbours and some compounds at random. Unmarked numbers belong to inactive results. Cut-off read from the data, not from the text of the source: active = inhibition mostly above about 36% (no sharp cut-off); inactive = mostly below about 34%.

The nature of this test: inhibition of NOD1-driven NF-kB reporter – cell-based, luminescence, uHTS, primary screen (AID 1578).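 Note: HEK-293T reporter cells stimulated with the NOD1 agonist gamma-tri-DAP.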 The conditions noted are these: NOD1-driven NF-kB luciferase reporter cells, at 4 µM, hits give high values. (A reporter such as luciferase makes a cellular process visible.)
For `O=C(Nc1ccccc1)NC1CS(=O)(=O)CC1O` (stereo not given), the inhibition is -16.3%.

Regarding `O=[N+]([O-])c1ccc(S(=O)(=O)c2ccccc2)nc1`, the inhibition was 29%.

With `COC(=O)CNC(c1ccccc1)c1cc(Br)ccc1NC(=O)CCN1CCOCC1` (stereo not given), the inhibition was 35.8%.

Turning to `NC(=O)c1ccc(NC(=O)c2ccc(CN3CCOCC3)cc2)cc1`, the inhibition is -20.3%.

For `CCn1c(=O)c([N+](=O)[O-])c(Cl)c2ccccc21`, the inhibition was 61.2% (active).

On to `Cc1ccc(CN2CCN(CCCn3cccn3)CC2CCO)cc1` (stereo not given), for which the inhibition is -31%.

With `O=C(O)CN1C(=O)/C(=C/c2ccc(SCc3ccccc3)o2)SC1=S`, the inhibition is -39.2%.

As to `O=C(N/N=C/c1ccncc1)c1cc2ccccc2cc1O`, the inhibition is 11.3%.

In the case of `CC1CCCN(c2nc3ccccc3nc2C(C#N)S(=O)(=O)c2ccccc2)C1` (stereo not given), the inhibition is 102% (active).

With `Cc1ccc(CC(=O)Nc2ncc([N+](=O)[O-])s2)cc1`, the inhibition was -37.4%.

Take `O=C1C(Cl)=C(Nc2ccc3cn[nH]c3c2)C(=O)c2ccccc21`: the inhibition was 61.1% (active).

As for `O=C(/C=C/c1ccccc1)NC1CCS(=O)(=O)C1` (stereo not given), the inhibition is -20%.

In the case of `COc1cc(/C=C2/C(=O)NN(c3ccccc3)C2=O)cc(Br)c1O`, the inhibition is 15.4%.

Regarding `CSC1=C(C#N)C(c2ccccc2Cl)C(C(=O)c2cccs2)C(O)(C(F)(F)F)N1` (stereo not given), the inhibition is -8.1%.

As to `Nc1c(Cl)ncnc1N/N=C/c1ccc(O)cc1`, the inhibition is -9%.

In the case of `O=C1c2ccccc2C(=O)N1CCCC(=O)N1CCCc2ccccc21`, the inhibition is -23.6%.

`CC(=O)N1CCN(CC(=O)Nc2ccc([N+](=O)[O-])cc2Br)CC1`: the inhibition was -29.7%.

As to `O=C(N/N=C/c1cccs1)c1cc(-c2ccncc2)nc2ccccc12`, the inhibition was 4.8%.

For `Cc1ccc(C2=NN(C3=NN=C(N)Cc4ncnn43)C(O)(C(F)(F)F)C2)cc1` (stereo not given), the inhibition was -15.4%.

As for `CCOC(=O)C1=C(N)Oc2cc(O)ccc2C1c1ccc([N+](=O)[O-])cc1` (stereo not given), the inhibition is 67.7% (active).

For the molecule `COC(=O)c1sc(NC(=O)CSc2nc3cccnc3n2C)nc1C`, the inhibition is -10.6%.

`O=C(O)CCN1C(=O)c2ccc(Oc3ccc([N+](=O)[O-])cc3)cc2C1=O`: the inhibition was -1.1%.

Regarding `CCC(CC)c1nnc(NC(=O)c2ccc3c(c2)OCO3)s1`, the inhibition was -53.7%.

`CCOc1ccccc1NC(=O)CSc1ccccc1`: the inhibition was -13.6%.

`NC(=O)c1cc2ccc(O)cc2oc1=Nc1ccccc1`: the inhibition is 92.8% (active).
